# Measurements reported in PubChem BioAssay (NCI).
# The panel holds about 79,000 compounds, 15% with a hit somewhere; the sample as a whole holds those more often. Unmarked numbers belong to inactive results. The source made the active and inactive calls. Rule as the data show it: active = growth inhibition above about 70%; inactive = the rest.
# Key:
# [1] = NCI Yeast Anticancer Drug Screen. Data for the rad52 strain (AID 147);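 also: 0% = growth of vehicle-treated control cultures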; details: S. cerevisiae rad52 mutant growth inhibition, stronger effect = higher value
# How it was run: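 Compounds are applied to a genetically defined yeast strain lacking normal DNA damage repair, and inhibition of growth is expressed relative to cultures given vehicle only.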
# [2] = NCI Yeast Anticancer Drug Screen. Data for the wt1 strain (AID 149);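 also: 0% = growth of vehicle-treated wt1 cultures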; details: S. cerevisiae wt1 strain (SPY 50644) growth inhibition, stronger effect = higher value
# How it was run: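 wt1 yeast, compound-treated; % growth inhibition vs vehicle control.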
# [3] = NCI Yeast Anticancer Drug Screen. Data for the rad50EPP+ strain (AID 151);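 also: 0% = growth of vehicle-treated control cultures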; details: S. cerevisiae rad50 mutant strain, stronger effect = higher value
# How it was run: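 Compounds were applied to the rad50EPP+ yeast strain, which bears a defined DNA repair alteration, and growth inhibition was determined relative to vehicle-treated cultures.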
# [4] = NCI Yeast Anticancer Drug Screen. Data for the mgt1 strain (AID 153); details: S. cerevisiae mgt1 mutant growth inhibition, stronger effect = higher value
# How it was run: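 Strain: mgt1 yeast, one of a set carrying defined DNA damage repair or cell cycle control alterations. Compound-treated growth compared with vehicle.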
# [5] = NCI Yeast Anticancer Drug Screen. Data for the rad50 strain (AID 155);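 also: 0% = growth of vehicle-only cultures of the same strain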; details: S. cerevisiae rad50 strain growth inhibition, stronger effect = higher value
# How it was run: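 Genetically altered yeast (DNA repair pathway); compound treatment; growth inhibition vs vehicle ctrl.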
# [6] = NCI Yeast Anticancer Drug Screen. Data for the mec2-1 strain (AID 157); details: S. cerevisiae mec2-1 strain, stronger effect = higher value
# How it was run: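 Strain: mec2-1 (DNA repair/cell cycle alteration). Compound exposure, then growth measured; inhibition expressed relative to vehicle.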
# [7] = NCI Yeast Anticancer Drug Screen. Data for the rad14 strain (AID 159);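 also: 0% = growth of vehicle-treated control cultures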; details: S. cerevisiae rad14 strain growth inhibition, stronger effect = higher value
# How it was run: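 Test compounds were applied to a repair-deficient yeast strain. Its growth was then compared with that of cultures given vehicle alone, and inhibition was expressed relative to those controls.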
# [8] = NCI Yeast Anticancer Drug Screen. Data for the sgs1 mgt1 strain (AID 161);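 also: 0% = growth of cultures given vehicle only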; details: S. cerevisiae sgs1 mgt1 strain, stronger effect = higher value
# How it was run: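 Genetically altered yeast, compound exposure, growth inhibition relative to vehicle.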
# [9] = NCI Yeast Anticancer Drug Screen. Data for the CLN2oe strain (AID 163);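 also: 0% = growth of vehicle-only control cultures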; details: S. cerevisiae CLN2oe strain, stronger effect = higher value
# How it was run: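 Growth of a genetically modified yeast strain is measured after compound exposure and compared with cultures given vehicle alone.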
# [10] = NCI Yeast Anticancer Drug Screen. Data for the cln2 rad14 strain (AID 165);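 also: 0% = growth equal to vehicle treated cultures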; details: S. cerevisiae cln2 rad14 strain, stronger effect = higher value
# How it was run: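 Compounds are applied to the cln2 rad14 yeast strain, and growth is then compared with that of vehicle-treated cultures to give inhibition.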
# [11] = NCI Yeast Anticancer Drug Screen. Data for the bub3 strain (AID 167); details: S. cerevisiae bub3 mutant strain, stronger effect = higher value
# How it was run: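 Yeast carrying a defined mutation is treated with each compound, and growth is compared with that of vehicle-exposed cells to give inhibition.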
# [12] = NCI Yeast Anticancer Drug Screen. Data for the wt2 strain (AID 169);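 also: 0% = growth of vehicle-treated yeast cultures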; details: S. cerevisiae wt2 strain growth inhibition, stronger effect = higher value
# How it was run: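 This strain belongs to a panel of yeast strains with defined genetic alterations in DNA damage repair or cell cycle control. Compounds are applied, and growth inhibition is measured against vehicle-treated cultures.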
# [13] = NCI Yeast Anticancer Drug Screen. Data for the mlh1 strain (AID 171);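 also: 0% = growth of vehicle-treated control cultures of the same strain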; details: S. cerevisiae mlh1 strain growth inhibition, stronger effect = higher value
# How it was run: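 Growth of the mutant yeast strain after compound exposure, expressed as inhibition relative to vehicle-only controls.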
# [14] = NCI Yeast Anticancer Drug Screen. Data for the sgs1 strain (AID 173);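 also: 0% = growth of vehicle-only control cultures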; details: S. cerevisiae sgs1 mutant, stronger effect = higher value
# How it was run: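 Growth of a yeast strain bearing a defined genetic alteration is measured after compound treatment. Inhibition is expressed relative to vehicle-only controls.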
# [15] = NCI Yeast Anticancer Drug Screen. Data for the mlh1 rad18 strain (AID 175); details: S. cerevisiae mlh1 rad18 strain growth inhibition, stronger effect = higher value
# How it was run: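 Read-out is yeast growth inhibition, calculated against vehicle-only controls. The compound was applied to a strain engineered with DNA damage repair alterations.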
# [16] = NCI Yeast Anticancer Drug Screen. Data for the rad18 strain (AID 177); details: S. cerevisiae rad18 mutant growth inhibition, stronger effect = higher value
# How it was run: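 Growth of the mutant yeast strain after compound exposure, normalised to vehicle-only cultures.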
# [17] = at 5.0 µM (retest, dose inferred, filed as 0.5)
# [18] = at 50.0 µM (retest, dose inferred, filed as 5.0)
structure (smiles),measurement,setting,value
O=P(CCCCP(=O)(c1ccccc1)c1ccccc1)(c1ccccc1)c1ccccc1.[Cl][Sn]([Cl])([c]1ccccc1)[c]1ccccc1,growth inhibition,[1]; at 1.2 µM,-4%
same,growth inhibition,[1]; at 3.7 µM,26%
same,growth inhibition,[1]; at 11.0 µM,74% (active)
same,growth inhibition,[1]; at 33.0 µM,96% (active)
same,growth inhibition,[1]; at 100.0 µM,97% (active)
same,growth inhibition,[2]; at 1.2 µM,-6%
same,growth inhibition,[2]; at 3.7 µM,3%
same,growth inhibition,[2]; at 11.0 µM,26%
same,growth inhibition,[2]; at 33.0 µM,93% (active)
same,growth inhibition,[2]; at 100.0 µM,96% (active)
same,growth inhibition,[3]; at 1.2 µM,8%
same,growth inhibition,[3]; at 3.7 µM,-1%
same,growth inhibition,[3]; at 11.0 µM,2%
same,growth inhibition,[3]; at 33.0 µM,14%
same,growth inhibition,[3]; at 100.0 µM,15%
same,growth inhibition,[4]; at 1.2 µM,13%
same,growth inhibition,[4]; at 3.7 µM,24%
same,growth inhibition,[4]; at 11.0 µM,74% (active)
same,growth inhibition,[4]; at 33.0 µM,96% (active)
same,growth inhibition,[4]; at 100.0 µM,97% (active)
same,growth inhibition,[5]; at 1.2 µM,26%
same,growth inhibition,[5]; at 3.7 µM,24%
same,growth inhibition,[5]; [17],66%
same,growth inhibition,[5]; at 11.0 µM,82% (active)
same,growth inhibition,[5]; at 33.0 µM,97% (active)
same,growth inhibition,[5]; [18],98% (active)
same,growth inhibition,[5]; at 50.0 µM,85.7% (active)
same,growth inhibition,[5]; at 100.0 µM,97% (active)
same,growth inhibition,[6]; at 1.2 µM,11%
same,growth inhibition,[6]; at 3.7 µM,22%
same,growth inhibition,[6]; [17],48%
same,growth inhibition,[6]; at 11.0 µM,70% (active)
same,growth inhibition,[6]; at 33.0 µM,95% (active)
same,growth inhibition,[6]; [18],98% (active)
same,growth inhibition,[6]; at 50.0 µM,87.8% (active)
same,growth inhibition,[6]; at 100.0 µM,96% (active)
same,growth inhibition,[7]; at 1.2 µM,4%
same,growth inhibition,[7]; at 3.7 µM,16%
same,growth inhibition,[7]; at 11.0 µM,78% (active)
same,growth inhibition,[7]; at 33.0 µM,94% (active)
same,growth inhibition,[7]; at 100.0 µM,96% (active)
same,growth inhibition,[8]; [17],83% (active)
same,growth inhibition,[8]; [18],98% (active)
same,growth inhibition,[8]; at 50.0 µM,87.3% (active)
same,growth inhibition,[9]; at 1.2 µM,-16%
same,growth inhibition,[9]; at 3.7 µM,-27%
same,growth inhibition,[9]; at 11.0 µM,15%
same,growth inhibition,[9]; at 33.0 µM,91% (active)
same,growth inhibition,[9]; at 100.0 µM,95% (active)
same,growth inhibition,[10]; [17],15%
same,growth inhibition,[10]; [18],97% (active)
same,growth inhibition,[10]; at 50.0 µM,81.8% (active)
same,growth inhibition,[11]; at 1.2 µM,7%
same,growth inhibition,[11]; at 3.7 µM,-3%
same,growth inhibition,[11]; [17],67%
same,growth inhibition,[11]; at 11.0 µM,50%
same,growth inhibition,[11]; at 33.0 µM,93% (active)
same,growth inhibition,[11]; [18],98% (active)
same,growth inhibition,[11]; at 50.0 µM,87.5% (active)
same,growth inhibition,[11]; at 100.0 µM,96% (active)
same,growth inhibition,[12]; at 1.2 µM,-51%
same,growth inhibition,[12]; at 3.7 µM,-35%
same,growth inhibition,[12]; at 11.0 µM,43%
same,growth inhibition,[12]; at 33.0 µM,92% (active)
same,growth inhibition,[12]; at 100.0 µM,96% (active)
same,growth inhibition,[13]; at 1.2 µM,3%
same,growth inhibition,[13]; at 3.7 µM,9%
same,growth inhibition,[13]; at 11.0 µM,80% (active)
same,growth inhibition,[13]; at 33.0 µM,96% (active)
same,growth inhibition,[13]; at 100.0 µM,97% (active)
same,growth inhibition,[14]; at 1.2 µM,0%
same,growth inhibition,[14]; at 3.7 µM,15%
same,growth inhibition,[14]; at 11.0 µM,68%
same,growth inhibition,[14]; at 33.0 µM,96% (active)
same,growth inhibition,[14]; at 100.0 µM,97% (active)
same,growth inhibition,[15]; [17],84% (active)
same,growth inhibition,[15]; [18],96% (active)
same,growth inhibition,[15]; at 50.0 µM,89.5% (active)
same,growth inhibition,[16]; at 1.2 µM,3%
same,growth inhibition,[16]; at 3.7 µM,16%
same,growth inhibition,[16]; at 11.0 µM,82% (active)
same,growth inhibition,[16]; at 33.0 µM,95% (active)
same,growth inhibition,[16]; at 100.0 µM,96% (active)
